Experimental data as given in PubChem BioAssay AID1851 (National Center for Advancing Translational Sciences (NCATS), 2009).
In all, about 16,000 compounds went through this assay and about 5,100 (32%) were called active. Roughly 25% stayed inconclusive and do not appear here. Some of the results follow. A number with no mark means an inactive call. The call rests on the fitted dose curve; in most records, active means well fitted curve in the direction sought with a large enough effect; inconclusive means small, poorly fitted or top-dose-only effect, or effect the other way; inactive means no such curve, though single readings can be large or run the other way.
On the % scale 0 is the no-effect control and ±100 the full control effect.

The compounds below were run against Cytochrome P450 3A4 (Homo sapiens) (UniProt P08684) (assay: Cytochrome panel assay with activity outcomes). Conditions: recombinant CYP, pro-luciferin dealkylation, luminescence, p450-cyp3a4; series mostly up to 57.1 µM; activity, negative = inhibition: at the top concentration.
Sequence of Cytochrome P450 3A4 (Homo sapiens) (P08684 whole entry, looked up): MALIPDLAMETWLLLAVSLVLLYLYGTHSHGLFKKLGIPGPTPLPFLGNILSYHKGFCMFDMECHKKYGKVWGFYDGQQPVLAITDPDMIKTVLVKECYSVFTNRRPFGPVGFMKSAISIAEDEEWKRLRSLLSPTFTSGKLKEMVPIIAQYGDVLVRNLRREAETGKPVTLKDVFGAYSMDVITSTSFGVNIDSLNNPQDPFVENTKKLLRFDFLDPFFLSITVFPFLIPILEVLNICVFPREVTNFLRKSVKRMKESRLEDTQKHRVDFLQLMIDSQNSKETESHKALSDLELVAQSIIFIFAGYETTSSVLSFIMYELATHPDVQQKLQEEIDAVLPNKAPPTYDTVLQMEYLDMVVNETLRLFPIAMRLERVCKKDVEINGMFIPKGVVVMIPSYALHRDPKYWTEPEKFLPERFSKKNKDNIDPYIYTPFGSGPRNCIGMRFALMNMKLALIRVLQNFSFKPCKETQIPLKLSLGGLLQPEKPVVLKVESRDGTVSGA
`O=C(O)/C=C\C=C/c1ccc2c(c1)OCO2` was tested, and the activity, negative = inhibition was -6.19% [at 11.4 µM]. Work on `CCn1c(O)c(/C=C2\C=Nc3ccccc32)sc1=Nc1ccc(C)cc1` yielded an activity, negative = inhibition of -3.41% [at 2.29 µM]. For `Cn1cccc1C(=O)N1CCC2(CCN(Cc3ccccc3)CC2)CC1`, the “activity, negative = inhibition” value was -3.29%. For `Cc1ccc(C(c2nnnn2C2CCCC2)N2CCN3CCCC3C2)cc1` (configuration not stated), the AC50 was 14.1 µM (active). With `CCOC(=O)CNc1c(-c2ccccc2)nc2ccc(Cl)cn12` the “activity, negative = inhibition” value was 21.3%. For `COc1ccc(NC(=O)NCCCN2CCCCC2C)cc1` (configuration not stated), the “activity, negative = inhibition” value was -9.37%. With `CNc1cc(-c2ccccc2CN(C)C)ncn1` the “activity, negative = inhibition” value was -0.857%. For `O=C1OC2CC3CC1CC(O)(C3)C2` (configuration not stated), the “activity, negative = inhibition” value was 30%. With `Cc1cc(C)c(Cn2cnc(-c3ccc([N+](=O)[O-])cc3)c2)c(C)c1` the AC50 was 7.94 µM (active). With `Cc1cc2ccccc2c(=O)n1CC(=O)NCC(=O)N1CCCC1` the “activity, negative = inhibition” value was -2.71%. For `N=C(N)SCCc1cnc[nH]1`, the AC50 was 15.8 µM (active). With `COc1ncc2nc(C)c(=O)n(CCC#N)c2n1` the “activity, negative = inhibition” value was -17.2%. For `CCCCC(C=O)NC(=O)C(CC(C)C)NC(=O)OCc1ccccc1` (configuration not stated), the AC50 was 15.8 µM (active). For `Cn1c(-c2sc(=S)n(-c3ccccc3)c2N)nc2ccccc21`, the AC50 was 4.47 µM (active). For `c1cncc(CNc2ncncc2-c2cccnc2)c1`, the AC50 was 2 µM (active). For `Cc1noc(C)c1-c1nccc(NCc2ccccc2)n1`, the AC50 was 5.01 µM (active). `Nc1c2c(nc3ccccc13)CCCC2` was tested, and the “activity, negative = inhibition” value was -22.4%. With `O=C(O)[C@@H]1CCCN1Cc1ccc2c(c1)OCO2` the activity, negative = inhibition was -11.9% [at 11.4 µM]. With `CCOc1c2ccc(C(=O)NCc3ccc(OC(F)(F)F)cc3)cc2nn1CC` the activity, negative = inhibition was -2.81% [at 2.29 µM]. With `COc1ccc(C2C(=O)N(CCc3ccccc3)CC(=O)N2C2CCCC2)cc1` (configuration not stated) the AC50 was 6.31 µM (active). Compound `CC(C)(C)C1CCc2c(C(=O)N/N=C/c3cccs3)csc2C1` (configuration not stated) has an activity, negative = inhibition of 5.34% [at 2.29 µM]. `C=C(CC1([C@@H](NP(=O)(c2ccccc2)c2ccccc2)[C@H]2C[C@@H]2CCCC)CC1)c1cccc(OC)c1` was tested, and the AC50 was 2.51 µM (active). In the case of `CCN(CCO)C[C@H]1CCC[C@H]2CCCC[C@@H]21`, the activity, negative = inhibition is reported as -20% [at 11.4 µM]. In the case of `Cn1c(SCC(=O)N2CCN(S(=O)(=O)c3ccccc3)CC2)nc2ccccc21`, the AC50 is reported as 12.6 µM (active). For `C[C@@]12CCC(=O)C=C1CC[C@@H]1[C@@H]2[C@H](O)C[C@]2(C)[C@@H]1CC[C@]2(O)C(=O)COC(=O)CCC(=O)O`, the “activity, negative = inhibition” value was -3.21%. With `COc1cccc(-c2ccc3ncnc(NCc4cccs4)c3c2)c1` the AC50 was 7.94 µM (active). For `O=C(Nc1ccccc1Cl)c1ccccc1Cl`, the “activity, negative = inhibition” value was 1.04%. In the case of `C#CCOC(=O)NC(/C=C/CCCC)c1ccccc1` (configuration not stated), the AC50 is reported as 12.6 µM (active). With `CC1CCN(CC(=O)N2c3ccccc3Sc3cc4ccccc4cc32)CC1` the AC50 was 3.98 µM (active). In the case of `O=C(O)Cc1ccc(NC(=O)C2CCCCC2C(=O)O)cc1` (configuration not stated), the AC50 is reported as “inactive”. For `COc1cccc(-c2cc(NCc3ccccc3OC)ncn2)c1`, the AC50 was 15.8 µM (active). For `Cc1ccccc1C(=O)NNC(=O)c1ccoc1C`, the “activity, negative = inhibition” value was -11.1%. `O=C(Nc1cccc(NC(=O)N2CCN(c3ccccc3)CC2)c1)N1CCN(c2ccccc2)CC1` was tested, and the AC50 was 6.31 µM (active). `CCN(CC)c1ccc(/C=N/Nc2nc(C)cc(=O)[nH]2)cc1` was tested, and the AC50 was 14.1 µM (active). With `O=C(NCCc1ccc(Cl)cc1)C1CCN(S(=O)(=O)N2CCC3(CC2)OCCO3)CC1` the AC50 was 3.55 µM (active). `COC(=O)[C@]1(C)CCC(c2ccc(C)cc2)=C(CC(=O)O)C1` gave an activity, negative = inhibition of -9.37% [at 11.4 µM]. In the case of `CCNS(=O)(=O)c1ccc(NS(C)(=O)=O)cc1`, the “activity, negative = inhibition” value is reported as -0.495%. For `CCNC(=O)NC(=O)CSc1nc2ccccc2n1CC(C)C`, the AC50 was 12.6 µM (active). With `Cc1nc2sc(C#N)c(N)c2c2c1CCCC2` the AC50 was 14.1 µM (active). In the case of `CCOc1ccc(-c2cc(CCCC(=O)NCCc3ccc(OC)c(OC)c3OC)no2)cc1`, the AC50 is reported as 7.08 µM (active). In the case of `NS(=O)(=O)c1ccc(N=C2C(=O)Nc3ccccc32)cc1`, the “activity, negative = inhibition” value is reported as -12.5% [at 11.4 µM]. In the case of `COc1ccc(NC(=O)CC2C(=O)N(c3cccc(OC)c3)C(=O)N2C2CCCCC2)cc1` (configuration not stated), the AC50 is reported as 8.91 µM (active). With `Oc1c(CN2CCOCC2)cc(-c2ccccc2)cc1CN1CCOCC1` the AC50 was 15.8 µM (active). `COc1ccc(NC(=O)C(F)(F)F)cc1OC` was tested, and the “activity, negative = inhibition” value was 1.85%. With `S=C(Nc1ccccc1)N1CCCCC1` the “activity, negative = inhibition” value was -4.5%. In the case of `C=CCNc1nc(SCC=C)nc2ccsc12`, the AC50 is reported as 12.6 µM (active). For `COc1ccccc1OCCCOc1ccc([N+](=O)[O-])cc1Cl`, the AC50 was 14.1 µM (active). In the case of `c1cc(NC2CC2)nc(-c2ccoc2)n1`, the AC50 is reported as 5.01 µM (active). For `O=S(=O)(NCc1cc(-c2ccccc2Cl)no1)c1ccccc1`, the “activity, negative = inhibition” value was -24.6%. In the case of `CCOc1ccc(N2C(=O)c3cccnc3C2=O)cc1`, the “activity, negative = inhibition” value is reported as -13.3%. For `CC(=O)OC[C@@H]1O[C@@H](O/N=C2/C[C@@H](O)[C@@H](O)[C@@H]3[C@H]4C(=O)N(c5ccc(F)cc5F)C(=O)[C@@H]4CC[C@@H]23)[C@H](OC(C)=O)[C@H](OC(C)=O)[C@@H]1OC(C)=O`, the activity, negative = inhibition was -27.1% [at 11.4 µM]. `C[C@@H]1/C=C\CC(=O)OC[C@H]2O[C@@H](C=C[C@@H]2O)[C@H](C)/C=C\CC(=O)OC[C@H]2O[C@H]1C=C[C@@H]2O` was tested, and the activity, negative = inhibition was -21.3% [at 11.4 µM]. For `Cn1nccc1C(=O)Nc1ccc(Cl)cc1`, the “activity, negative = inhibition” value was -16.2%. For `Cc1ccc(C(=O)c2cn(-c3ccc(F)c(Cl)c3)nn2)cc1`, the “activity, negative = inhibition” value was -1.47%. `N[C@@H](CS(=O)O)C(=O)O` was tested, and the AC50 was “inactive”. With `Nc1nc(Br)c2c(F)cccc2c1-c1ccc(F)cc1` the AC50 was 22.4 µM (active). With `CNC(=O)c1ccc(-c2sc3nc(N4CCOCC4)c4c(c3c2N)CC(C)(C)OC4)o1` the AC50 was 2.82 µM (active). With `Nc1c2c(nc3ccccc13)CCC[C@H]2O` the “activity, negative = inhibition” value was -4.4%. In the case of `CCOC(=O)c1c(NC(=O)/C=C/c2ccc3c(c2)OCO3)sc(C)c1C`, the “activity, negative = inhibition” value is reported as 18%. `COCCn1nc2cc(C(=O)NCC34CC5CC(CC(C5)C3)C4)ccc2c1OC` was tested, and the activity, negative = inhibition was -1.55% [at 2.29 µM]. With `CN(C)CCN1C(=O)C(O)=C(C(=O)c2cc3ccccc3o2)C1c1ccccn1` (configuration not stated) the “activity, negative = inhibition” value was -4.62%. With `Cc1ccc(/C(O)=C2/C(=O)C(=O)N(CCCn3ccnc3)C2c2ccccn2)cc1` (configuration not stated) the “activity, negative = inhibition” value was -23.3%. In the case of `COc1cc(-c2nnc(SCC(=O)Nc3ccc4c(c3)OCCO4)o2)cc(OC)c1OC`, the AC50 is reported as 8.91 µM (active). With `O=C(N/N=C\c1ccc(-c2ccccc2[N+](=O)[O-])o1)C1COc2cc3ccccc3cc2O1` (configuration not stated) the AC50 was 17.8 µM (active). For `CN(C)C(=O)c1ccc(-c2nc(NCc3cccs3)c3ccccc3n2)cc1`, the AC50 was 15.8 µM (active). `O=C(CN1C(=O)c2ccccc2S1(=O)=O)Nc1ccccc1` was tested, and the “activity, negative = inhibition” value was 12.5%. In the case of `O=C(Nc1nnc(SCc2ccc(Cl)cc2Cl)s1)C1COc2ccccc2O1` (configuration not stated), the AC50 is reported as 4.47 µM (active). `C#CCOCCCC(=O)O` was tested, and the activity, negative = inhibition was 0.116% [at 11.4 µM]. In the case of `Cn1cnc([N+](=O)[O-])c1SCC(=O)O`, the activity, negative = inhibition is reported as -11.5% [at 11.4 µM]. With `CCN1CCN(S(=O)(=O)c2ccc(Cl)c(C(=O)Nc3nnc(CC(C)C)s3)c2)CC1` the AC50 was 14.1 µM (active). In the case of `O=c1c2c(-c3cccs3)csc2ncn1-c1ccc(Br)cc1`, the activity, negative = inhibition is reported as -3.71% [at 2.29 µM]. For `Cc1noc(C)c1C(=O)N1CCC2(CCCN(C(c3ccccc3)c3ccccc3)C2)CC1`, the “activity, negative = inhibition” value was -26.6%. Compound `CCOC(=O)c1ccccc1N/C=C1\CCCCC1=O` has an activity, negative = inhibition of -9.45% [at 11.4 µM]. With `N#C/C(=C/N1CCOCC1)c1ccccc1` the “activity, negative = inhibition” value was 2.4%. For `COC(=O)[C@@]1(Cc2ccccc2)[C@H]2c3cc(C(=O)N4CCCC4)n(Cc4cc(F)cc5c4OCOC5)c3C[C@H]2CN1C(=O)c1ccccc1`, the AC50 was 3.98 µM (active). With `COc1ccccc1CN1CCCC2(CCN(S(C)(=O)=O)CC2)C1` the “activity, negative = inhibition” value was -21.3%. `CCN(CC)S(=O)(=O)N1CCC(C(=O)NCc2ccc(C)cc2)CC1` was tested, and the AC50 was 11.2 µM (active). Compound `COC(=O)C/C=C\[C@@H](C)[C@@H](/C=N\O[C@@H](C)c1cc(-c2c(C)cc(C)cc2C)no1)OC` has an activity, negative = inhibition of -76.7% [at 11.4 µM]. With `CN(Cc1ccco1)c1cc(-c2cccnc2)ncn1` the AC50 was 3.16 µM (active). In the case of `OC[C@@H]1O[C@H](O)[C@@H](Cl)[C@H](O)[C@@H]1O`, the “activity, negative = inhibition” value is reported as 0.669%. In the case of `CC(C)CN(CC#N)CC(C)C`, the “activity, negative = inhibition” value is reported as -19.3% [at 11.4 µM]. For `Nc1nc(-c2cccc([N+](=O)[O-])c2)cc(-c2cc(-c3cccc([N+](=O)[O-])c3)nc(N)n2)n1`, the activity, negative = inhibition was -1.01% [at 11.4 µM]. In the case of `C[C@@](N)(Cc1c[nH]c2ccccc12)C(=O)O`, the “activity, negative = inhibition” value is reported as -19.3% [at 11.4 µM]. `Cc1cc(NC(=O)Nc2ccc(N(C)C)cc2)c2cc(F)cc(F)c2n1` was tested, and the AC50 was 6.31 µM (active). With `CCOC(=O)c1ccc(NC(=O)CC2NCCNC2=O)cc1` (configuration not stated) the “activity, negative = inhibition” value was 4.99%. In the case of `Cn1cc(-c2nc3cnc(N4CCNCC4)nc3n(C)c2=O)c2ccccc21`, the AC50 is reported as 20 µM (active). `CCOCCCN1CC(C(=O)NCCc2ccc(C)cc2)CC1=O` (configuration not stated) was tested, and the AC50 was 15.8 µM (active). With `CC(=O)OCC(=O)[C@@]1(O)CC[C@@H]2[C@H]3CCC4=CC(=O)CC[C@]4(C)[C@]3(F)[C@@H](O)C[C@@]21C` the AC50 was “inactive”. For `CCCN(CCO)Cc1ccc(F)c(Br)c1`, the “activity, negative = inhibition” value was -0.689%. Work on `CCOC(=O)Nc1nc(-c2ccccc2)c(C)s1` yielded an activity, negative = inhibition of -11.6% [at 11.4 µM]. `c1ccc(C[n+]2cccc(-c3cc4ccccc4[nH]3)c2)cc1` was tested, and the activity, negative = inhibition was -7.36% [at 11.4 µM]. With `CCC(=O)[C@@]1(C)[C@H](C)C[C@@H]2[C@@H]3CCC4=CC(=O)C=C[C@@]4(C)[C@H]3[C@H](O)C[C@]21C` the “activity, negative = inhibition” value was -6.68% [at 25.6 µM].
